The panel holds about 83,000 compounds, 20% with a hit somewhere; the sample as a whole holds those more often.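 Method: cells in 96-well plates; compound added at one concentration; 48 h incubation; percent growth measured; values under 10 scored active.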 A number with no mark means an inactive call. Activity calls are given as the source filed them.
What follows are compounds tested on HCT-15 colon (assay: NCI-60 one-dose screen, 48 h (100 = growth as untreated, 0 = no growth, -100 = all killed)). Details: 10 µM unless noted.
With `COc1ccc(/C=C2\COc3ccc(O)cc3C2=O)c(OC)c1` the growth was 34.4%. `CN(C)CCC(O)(Cc1ccccc1)c1ccccc1` (stereo not drawn) was tested, and the growth was 108%. `COc1ccc(-c2cc(-c3ccc(Nc4nc(Nc5ccccc5)nc(Nc5ccc(Cl)cc5)n4)cc3)nc(N)n2)cc1` gave a growth of 76.6%. `Clc1ccc2c(NCCCN3CCN(c4nc(-n5ccnc5)nc5ccccc45)CC3)ccnc2c1` was tested, and the growth was -64.6% (active). Compound `Cn1ncc2c(Nc3ccc(Br)cc3)nc(Nc3ccc(Br)cc3)nc21` has a growth of 22.4%. For `OC(COc1cccc2ccccc12)CN1CCN(c2ccccc2)CC1` (stereo not drawn), the growth was 99.6%. Work on `O=c1[nH]c(=O)n(C2CC(O)C(CO)O2)cc1CO` (stereo not drawn) yielded a growth of 98.7%. In the case of `COc1cc2oc(-c3cccc(C(=O)Nc4ccc(C#N)cc4)c3)cc(=O)c2c(O)c1OC`, the growth is reported as 75%. `C=C(Cl)COC(=O)C(C)(C)O` was tested, and the growth was 102%. In the case of `CC(C)(C)OC(=O)N1Cc2cc3ccccc3nc2C1CO` (stereo not drawn), the growth is reported as 118%. For `COC1(CC[C@@H](C)COC2OC(CO)C(O)C(O)C2O)O[C@H]2C[C@H]3[C@@H]4CC=C5C[C@@H](OC6OC(CO)C(OC7OC(C)C(O)C(O)C7O)C(O)C6OC6OC(C)C(O)C(O)C6O)CC[C@]5(C)[C@H]4CC[C@]3(C)[C@H]2[C@@H]1C` (stereo partly drawn), the growth was -88.7% (active). For `COc1cc(-c2cc(-c3ccc(Nc4nc(Nc5ccccc5)nc(Nc5ccc(Cl)cc5)n4)cc3)nc(N)n2)cc(OC)c1OC`, the growth was 62.3%. Work on `CN(C)c1ccc(C#Cc2c(F)cccc2Cl)cc1` yielded a growth of 78.4%. In the case of `NC(N)=N/N=C(/c1ccccc1)c1ccc(N)cc1`, the growth is reported as 106%. For `N=C(N)c1ccc(-c2ccc(-c3ccc(Cl)cc3Cl)o2)cc1`, the growth was -74.1% (active). For `O=C(Oc1ccc[nH]c1=O)c1cc([N+](=O)[O-])cc([N+](=O)[O-])c1`, the growth was 103%. Work on `Clc1ccc(-c2nnc(Cn3ccnc3)o2)cc1` yielded a growth of 94.2%. Compound `COc1cccc(CCC2CCCN(c3cc(C)nc(N)n3)C2)c1` (stereo not drawn) has a growth of 21.9%. `O=C1Nc2ccccc2SC1C1SC(=S)N(Cc2ccccc2)C1=O` (stereo not drawn) gave a growth of 103%. Compound `NC(=Nc1ccc(N)cc1)C(N)=Nc1ccc(N)cc1` has a growth of 98.5%. With `OC(c1cccc(OCc2ccccc2)c1)c1nnc(-c2ccccc2)o1` (stereo not drawn) the growth was 90%. `CN1CCN(c2ccc(Nc3ncc(Cl)c(NC[C@@H]4CCCO4)n3)cc2)CC1` was tested, and the growth was 24.3%. Compound `CC[C@]1(O)C[C@H]2CN(CCc3c([nH]c4ccccc34)[C@@](C(=O)OC)(c3cc4c(cc3OC)N(C=O)[C@H]3[C@@](O)(C(=O)OC)[C@H](OC(C)=O)[C@]5(CC)C=CCN6CC[C@]43[C@@H]65)C2)C1` has a growth of 10.9%. In the case of `CCN(CC)CC(=O)Nc1cccc(C(=O)OC(C)C)c1`, the growth is reported as 93.9%. In the case of `Cc1cc(N(CCCNc2ccnc3cc(Cl)ccc23)Cc2ccccn2)nc(N2CCCC2)n1`, the growth is reported as 48.3%. `O=C1CSC(c2ccccc2O)N1c1nnc(Cn2cnnc2)o1` (stereo not drawn) was tested, and the growth was 66.2%. `CC(=O)c1sc(-c2ccccc2)cc1N` was tested, and the growth was 95.2%. With `COc1ccc(-c2cc(-c3ccc(Nc4nc(Nc5ccccc5)nc(Nc5ccc(Cl)cc5)n4)cc3)nc(N)c2C#N)cc1` the growth was -33.6% (active). `NS(=O)(=O)Oc1ccc(NC(=O)C23CC4CC(CC(C4)C2)C3)cc1Cl` was tested, and the growth was 101%. `COc1ccc(-c2nc3sccn3c2/C=C/C(=O)c2c[nH]c3ccccc23)cc1` was tested, and the growth was 60.5%. `COc1ccc(C2=NC(=O)NC2c2ccc(OC)cc2)cc1` (stereo not drawn) gave a growth of 48.4%. Work on `N=c1ccn2c(n1)OC1C(O)C(CO)OC12` (stereo not drawn) yielded a growth of 49.9%. `Cl.Fc1c[c-]c(-c2ccccn2)c(F)c1.[Pt].c1ccc(P(c2ccccc2)C([PH+](c2ccccc2)c2ccccc2)[PH+](c2ccccc2)c2ccccc2)cc1` showed a growth of 56.1%. `CCCn1nc(-c2ccccc2)c2c(-c3ccccc3)onc2c1=O` gave a growth of 61.8%. Compound `N#Cc1c(-c2ccccc2)nc(SCC2CO2)nc1N1CCOCC1` (stereo not drawn) has a growth of 74.2%. For `CCNCCNc1cc(-c2cccc(C(F)(F)F)c2)c(C#N)c2nc3ccccc3n12`, the growth was -91.4% (active). With `COc1ccc(Cn2cnc3cc(C(=O)Nc4cccc5ccccc45)ccc32)c(OC)c1` the growth was 3.1% [30 µM] (active). In the case of `CC(C)(C)N1CC(OC(N)=O)C1`, the growth is reported as 113%. `Cc1ccc(-n2nnc(C3=NCCc4c3[nH]c3ccc(Cl)cc43)c2C)cc1` was tested, and the growth was 65.8%.

Each compound was assayed on HT29 colon in the same assay as above. Details: 10 µM unless noted.
Work on `COc1ccc(/C=C2\COc3ccc(O)cc3C2=O)c(OC)c1` yielded a growth of 38.2%. `CN(C)CCC(O)(Cc1ccccc1)c1ccccc1` (stereo not drawn) showed a growth of 103%. With `COc1ccc(-c2cc(-c3ccc(Nc4nc(Nc5ccccc5)nc(Nc5ccc(Cl)cc5)n4)cc3)nc(N)n2)cc1` the growth was 52%. `Clc1ccc2c(NCCCN3CCN(c4nc(-n5ccnc5)nc5ccccc45)CC3)ccnc2c1` was tested, and the growth was -16.2% (active). For `Cn1ncc2c(Nc3ccc(Br)cc3)nc(Nc3ccc(Br)cc3)nc21`, the growth was 33.4%. Compound `OC(COc1cccc2ccccc12)CN1CCN(c2ccccc2)CC1` (stereo not drawn) has a growth of 94%. In the case of `O=c1[nH]c(=O)n(C2CC(O)C(CO)O2)cc1CO` (stereo not drawn), the growth is reported as 105%. `COc1cc2oc(-c3cccc(C(=O)Nc4ccc(C#N)cc4)c3)cc(=O)c2c(O)c1OC` was tested, and the growth was 53.9%. `C=C(Cl)COC(=O)C(C)(C)O` gave a growth of 92.8%. `CC(C)(C)OC(=O)N1Cc2cc3ccccc3nc2C1CO` (stereo not drawn) showed a growth of 101%. `COC1(CC[C@@H](C)COC2OC(CO)C(O)C(O)C2O)O[C@H]2C[C@H]3[C@@H]4CC=C5C[C@@H](OC6OC(CO)C(OC7OC(C)C(O)C(O)C7O)C(O)C6OC6OC(C)C(O)C(O)C6O)CC[C@]5(C)[C@H]4CC[C@]3(C)[C@H]2[C@@H]1C` (stereo partly drawn) was tested, and the growth was -76.6% (active). Compound `COc1cc(-c2cc(-c3ccc(Nc4nc(Nc5ccccc5)nc(Nc5ccc(Cl)cc5)n4)cc3)nc(N)n2)cc(OC)c1OC` has a growth of 52.4%. In the case of `CN(C)c1ccc(C#Cc2c(F)cccc2Cl)cc1`, the growth is reported as 73.7%. `NC(N)=N/N=C(/c1ccccc1)c1ccc(N)cc1` was tested, and the growth was 132%. `N=C(N)c1ccc(-c2ccc(-c3ccc(Cl)cc3Cl)o2)cc1` was tested, and the growth was -71.1% (active). For `O=C(Oc1ccc[nH]c1=O)c1cc([N+](=O)[O-])cc([N+](=O)[O-])c1`, the growth was 112%. `Clc1ccc(-c2nnc(Cn3ccnc3)o2)cc1` showed a growth of 102%. For `COc1cccc(CCC2CCCN(c3cc(C)nc(N)n3)C2)c1` (stereo not drawn), the growth was 4.64% (active). `O=C1Nc2ccccc2SC1C1SC(=S)N(Cc2ccccc2)C1=O` (stereo not drawn) was tested, and the growth was 12.9%. With `NC(=Nc1ccc(N)cc1)C(N)=Nc1ccc(N)cc1` the growth was 113%. `OC(c1cccc(OCc2ccccc2)c1)c1nnc(-c2ccccc2)o1` (stereo not drawn) was tested, and the growth was 116%. Compound `CN1CCN(c2ccc(Nc3ncc(Cl)c(NC[C@@H]4CCCO4)n3)cc2)CC1` has a growth of 16%. In the case of `CC[C@]1(O)C[C@H]2CN(CCc3c([nH]c4ccccc34)[C@@](C(=O)OC)(c3cc4c(cc3OC)N(C=O)[C@H]3[C@@](O)(C(=O)OC)[C@H](OC(C)=O)[C@]5(CC)C=CCN6CC[C@]43[C@@H]65)C2)C1`, the growth is reported as -3.03% (active). With `CCN(CC)CC(=O)Nc1cccc(C(=O)OC(C)C)c1` the growth was 81.5%. With `Cc1cc(N(CCCNc2ccnc3cc(Cl)ccc23)Cc2ccccn2)nc(N2CCCC2)n1` the growth was 44%. In the case of `O=C1CSC(c2ccccc2O)N1c1nnc(Cn2cnnc2)o1` (stereo not drawn), the growth is reported as 99.1%. `CC(=O)c1sc(-c2ccccc2)cc1N` was tested, and the growth was 88.7%. With `COc1ccc(-c2cc(-c3ccc(Nc4nc(Nc5ccccc5)nc(Nc5ccc(Cl)cc5)n4)cc3)nc(N)c2C#N)cc1` the growth was 6.85% (active). Work on `NS(=O)(=O)Oc1ccc(NC(=O)C23CC4CC(CC(C4)C2)C3)cc1Cl` yielded a growth of 103%. In the case of `COc1ccc(-c2nc3sccn3c2/C=C/C(=O)c2c[nH]c3ccccc23)cc1`, the growth is reported as 79.7%. Work on `COc1ccc(C2=NC(=O)NC2c2ccc(OC)cc2)cc1` (stereo not drawn) yielded a growth of 37.2%. Compound `N=c1ccn2c(n1)OC1C(O)C(CO)OC12` (stereo not drawn) has a growth of 34.4%. With `Cl.Fc1c[c-]c(-c2ccccn2)c(F)c1.[Pt].c1ccc(P(c2ccccc2)C([PH+](c2ccccc2)c2ccccc2)[PH+](c2ccccc2)c2ccccc2)cc1` the growth was 11.8%. For `CCCn1nc(-c2ccccc2)c2c(-c3ccccc3)onc2c1=O`, the growth was 43.1%. Compound `N#Cc1c(-c2ccccc2)nc(SCC2CO2)nc1N1CCOCC1` (stereo not drawn) has a growth of 74%. For `CCNCCNc1cc(-c2cccc(C(F)(F)F)c2)c(C#N)c2nc3ccccc3n12`, the growth was -82.5% (active). `COc1ccc(Cn2cnc3cc(C(=O)Nc4cccc5ccccc45)ccc32)c(OC)c1` was tested, and the growth was 8.08% [30 µM] (active). In the case of `CC(C)(C)N1CC(OC(N)=O)C1`, the growth is reported as 101%. In the case of `Cc1ccc(-n2nnc(C3=NCCc4c3[nH]c3ccc(Cl)cc43)c2C)cc1`, the growth is reported as 74.4%.

From PubChem BioAssay (NCI)
